High-throughput results as filed in PubChem BioAssay.
Compounds with a hit are over-represented: about 21% of the library has one in this group of screens.
Shiga toxin inh – A qHTS for Small Molecule Inhibitors of Shiga Toxin; inhibition, % at 38.7 µM; actives 9.2% (n = 290,000); Vero cells, Shiga toxin protein synthesis inhibition reporter; in the data active = inhibition mostly above about 28%, no sharp cut-off; inactive = mostly below about 43%
NS1 inh – qHTS Assay for Inhibitors of Influenza NS1 Protein Function | AID 2326, 2010 | Potency, µM (top dose mostly 46.1 µM) | actives 0.4% (n = 270,000); note: actives are rising curves; nearly all actives have a fitted effect of over 50% in size
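OD600 was taken as the measure of yeast growth restored by compound in an NS1-expressing S. cerevisiae strain. Cells had been washed out of glucose medium and diluted 1:100 into galactose -URA medium, pH 6.0.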
CHX counter – Cycloheximide Counterscreen for Small Molecule Inhibitors of Shiga Toxin. cell reporter, cycloheximide protein synthesis inhibition counterscreen. max response, %. actives 12% (n = 300,000). AID 2314, 2010; in the data active = max response mostly above about 13%, no sharp cut-off; inactive = mostly below about 14%; note: read at 38.3 µM for the half of the compounds with a filed dose
Pf growth 48h – Primary qHTS for delayed death inhibitors of the malarial parasite plastid, 48 hour incubation. Potency, µM (titrated, usually from 28.7 µM), usual class: inhibitors. P. falciparum luciferase growth in erythrocytes, 48 h. actives 5.9% (n = 310,000); active = well fitted inhibition curve with a large enough effect; inconclusive = small, poorly fitted or top-dose-only effect, or another doubt; inactive = no such curve, though single readings can be large or run the other way
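Luciferase-expressing parasites in RBCs, 2% Hct / 0.1% parasitemia final; RPMI 1640 + 0.5% Albumax; 37 C, 5% CO2, one generation; luminescence read-out, lower signal = inhibition.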
SARS PLpro yeast – qHTS of Yeast-based Assay for SARS-CoV PLP | S. cerevisiae expressing SARS-CoV PLpro, growth rescue | Potency, µM (top dose mostly 32.9 µM), hits mostly activators | actives 0.19% (n = 330,000); note: nearly all actives have a fitted effect of over 55% in size
Pf growth 96h – Primary qHTS for delayed death inhibitors of the malarial parasite plastid, 96 hour incubation; P. falciparum luciferase reporter growth, 96 h; Potency, µM (titrated, usually from 28.7 µM), usual class: inhibitors; actives 6.9% (n = 320,000); active = well fitted inhibition curve with a large enough effect; inconclusive = small, poorly fitted or top-dose-only effect, or another doubt; inactive = no such curve, though single readings can be large or run the other way
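Parasite growth measured via integrated firefly luciferase reporter in P. falciparum. Infected erythrocytes at 2% hematocrit, 0.05% parasitemia final were treated 96 hours at 37 C under 5% CO2, and luminescence was read.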
Large screens that a line does not name were inactive. Unless noted, calls come from the whole dose curve.

CC(=O)n1cc([C@H]2C=C(C(=O)N3CCN(Cc4ccccc4)CC3)O[C@@H](OCc3ccc(CO)cc3)C2)c2ccccc21	Pf growth 48h inconclusive, Pf growth 96h 2.9µM
Clc1ccc(N=C2SCCS2)cc1	Shiga toxin inh 76, CHX counter 46
Cc1oc(C(=O)O)cc1COc1cccc2ccccc12	Pf growth 96h 2.33µM
CCN1C(=NCc2cc(OC)c(OC)c(OC)c2)N[C@@H](c2ccccc2)C(C(=O)OC)=C1C	Pf growth 96h 4.7µM
COc1ccc(C(=O)Nc2ccccc2N2CCOCC2)cc1S(=O)(=O)N1CCOCC1	Pf growth 48h 5.86µM, Pf growth 96h 1.85µM (no result: Shiga toxin inh, NS1 inh, CHX counter)
Oc1cccc(NC(=S)Nc2ccc(SC(F)F)cc2)c1	CHX counter 21
CC1CCCCN1S(=O)(=O)c1ccc(NC(=O)c2cccs2)cc1 (stereo unspecified)	Pf growth 48h 15µM, Pf growth 96h inconclusive
Cc1cccc(-n2c(SCC(=O)N(C)C3CCS(=O)(=O)C3)nc3ccccc3c2=O)c1C (stereo unspecified)	Pf growth 48h inconclusive, Pf growth 96h inconclusive (no result: Shiga toxin inh, NS1 inh, CHX counter)
CSc1cc(-c2ccc(Cl)cc2)c(C(=O)NC(C)C)s1	none
Cc1onc(-c2ccccc2Cl)c1C(=O)OCC(=O)c1ccc[nH]1	Pf growth 48h inconclusive (no result: Shiga toxin inh, NS1 inh, CHX counter)
COc1ccc(CNC(=O)CN(C(=O)CCC(=O)Nc2ccccn2)c2ccc3c(c2)OCO3)cc1	none
CC12CCC(=O)N1C(C(=O)NNC(=O)COc1ccccc1F)CS2 (stereo unspecified)	none (no result: Shiga toxin inh, NS1 inh, CHX counter)
Cc1cc(C(=O)CSc2nnc(-c3ccc(OC(F)F)cc3)o2)c(C)n1Cc1cccs1	none
O=C(c1ccccc1SCc1ccccc1)N1CCCCCC1	Pf growth 96h inconclusive (no result: NS1 inh)
Cc1cc(C(=O)CSc2n[nH]c(-c3ccccc3F)n2)c(C)n1Cc1cccs1	CHX counter 17 (no result: Pf growth 96h)
CCN1C(=O)C(CC(=O)Nc2ccc(Br)cc2)N(CCCc2ccccc2)C1=S (stereo unspecified)	Pf growth 48h inconclusive, Pf growth 96h inconclusive
Cc1nc(NC2=NCN(CC3CCCO3)CN2)nc2ccccc12 (stereo unspecified)	none (no result: Shiga toxin inh, CHX counter, Pf growth 48h, SARS PLpro yeast, Pf growth 96h)
CNC(=O)C(=O)Nc1cc2c3c(c1)CCN3C(=O)CC2	none
O=C(Nc1ccc2c(c1)CN(Cc1ccc(CO)o1)CC2)c1ccc(C(F)(F)F)cc1	CHX counter 44.3, Pf growth 48h inconclusive
C#CCCOC(=O)Nc1ccccc1	CHX counter active, Pf growth 96h inconclusive
CC(OC(=O)CCc1nc2ccccc2c(=O)[nH]1)C(=O)c1ccc(C(C)(C)C)cc1 (stereo unspecified)	Shiga toxin inh 60, CHX counter 22
CCN(CC)CC#CCC(C)(c1ccccc1)c1ccccc1	Pf growth 48h 12µM, Pf growth 96h 6.6µM
COc1cnc(-c2ccccn2)nc1NC(C)C	Pf growth 48h 15µM, Pf growth 96h inconclusive (no result: NS1 inh)
CCCC(=O)Nc1sc2c(c1C#N)CC(C)(C)NC2(C)C	Pf growth 96h 2.1µM
COc1ccc(Cn2nc(C)n(N(C)c3ncc(C(F)(F)F)cc3Cl)c2=O)cc1	Pf growth 48h inconclusive (no result: Pf growth 96h)
C#CCOCCOCCOCCNc1nc(N2CCN(C(=O)[C@H](Cc3cc4ccccc4[nH]3)n3cc([C@@H](N)C(C)CC)nn3)CC2)nc(N2CCN(C(=O)[C@H](Cc3cc4ccccc4[nH]3)n3cc([C@@H](N)CC(C)C)nn3)CC2)n1 (stereo partly specified)	Pf growth 48h 12µM, Pf growth 96h inconclusive
Cc1ccccc1Cn1cc(S(=O)(=O)CC(=O)Nc2nccs2)c2ccccc21	Pf growth 48h 11.7µM
CCC(NC(=O)c1ccc(C#CC2(O)CCCCC2)cc1)C(=O)O (stereo unspecified)	none
Cc1ccc(NC(=O)Nc2cnc3ccccc3c2)cc1	Shiga toxin inh 45.0, CHX counter 30.5, Pf growth 48h inconclusive
CC1CCN(C(=O)Cn2cnc3c(cnn3C(C)(C)C)c2=O)CC1	Shiga toxin inh 93, CHX counter 56 (no result: NS1 inh)
COc1ccccc1/C=C/C(=O)Nc1cccc(C(C)=O)c1	Shiga toxin inh 65, CHX counter 45
COC(=O)c1[nH]c2ccccc2c1NC(=O)CN1CCN(C/C=C/c2ccccc2)CC1	none (no result: Pf growth 48h)
COc1ccc(S(=O)(=O)N2CCCCCC2)cc1C(=O)N1CCN(c2ccccc2O)CC1	Pf growth 48h 2.3µM, Pf growth 96h 4.7µM (no result: Shiga toxin inh, NS1 inh, CHX counter)
COc1ccc2c(c1)CCc1c(C(=O)NCc3ccc(F)cc3)noc1-2	NS1 inh inconclusive, Pf growth 96h inconclusive
CC(Oc1ccccc1)c1ccnc(N)n1 (stereo unspecified)	CHX counter 22
Cc1ccc(NC(=O)c2cc3cc(OC(F)(F)F)ccc3[nH]2)cc1	Pf growth 48h inconclusive, Pf growth 96h inconclusive
COCC(=O)N(CCc1ccc(OC)c(OC)c1)Cc1cc2cc(C)ccc2nc1Cl	none (no result: NS1 inh)
CN(C)S(=O)(=O)c1ccc(C(=O)OCC(=O)Nc2ccc3c(c2)OCO3)cc1	Pf growth 48h inconclusive (no result: Shiga toxin inh, NS1 inh, CHX counter)
NC(=O)c1ccc(NC(=O)C2COc3ccccc3O2)cc1 (stereo unspecified)	NS1 inh inconclusive, Pf growth 96h inconclusive
Cc1sc2ncnc(N3CCC(C(=O)Nc4cc(Cl)ccc4Cl)CC3)c2c1C	Pf growth 48h inconclusive, Pf growth 96h inconclusive (no result: Shiga toxin inh, NS1 inh, CHX counter)
Fc1ccccc1NC(=S)Nc1ccc(Br)cc1	Shiga toxin inh 18, CHX counter 17
Cc1ccccc1NC(=O)NC1(C(=O)NCC2CCCO2)CCCCC1 (stereo unspecified)	none
CC/C(O)=C(\C#N)c1nnc2n1CCCCC2	none
Cc1ccc(C2(c3ccccc3)NC(=O)N(CC(=O)N3CC(=O)Nc4ccccc43)C2=O)cc1C (stereo unspecified)	Pf growth 48h 2.3µM, Pf growth 96h 3.7µM (no result: Shiga toxin inh, NS1 inh, CHX counter)
Cc1cccc(NS(=O)(=O)c2c(C)[nH]c(C)c2C(=O)N2CCCC2)c1	Pf growth 96h inconclusive
CN1CCN(c2ccc(NC(=O)COc3ccccc3)cc2Cl)CC1	Shiga toxin inh 83, CHX counter 44
O=C(COC(=O)CCOc1ccccc1)Nc1ccc(Cl)cn1	none
COc1cccc(NC(=O)CN2C(=O)NC3(CCc4ccccc43)C2=O)c1 (stereo unspecified)	none (no result: Shiga toxin inh, NS1 inh, CHX counter)
CCCc1cc(C(=O)N2CCC(n3nccc3NC(=O)c3ccc(OC)cc3)CC2)no1	Shiga toxin inh 22, CHX counter 21
C=CCn1c(SCC(=O)NCC2CCCO2)nc2scc(-c3ccccc3)c2c1=O (stereo unspecified)	Pf growth 48h inconclusive
CCN(c1ccc(N=Cc2c(O)n(Cc3ccc(OC)cc3)c(=O)c3ccccc23)cc1)C(C)C	Pf growth 48h inconclusive, Pf growth 96h 1.5µM (no result: NS1 inh)
Cc1cc(=O)oc2c3c(cc(OCC(=O)NCCCn4ccnc4)c12)OC(C)(C)CC3	Pf growth 48h inconclusive, Pf growth 96h inconclusive
COc1ccccc1/C=C1/C(=O)N(c2ccc([N+](=O)[O-])cc2)N=C1C	Pf growth 48h inconclusive
